Results filed as inconclusive are left out. A call without a number means that no potency is given here. The source made the active and inactive calls. The call rests on the fitted dose curve; in most records, active means well fitted cell-killing curve with a large enough effect; inconclusive means small, poorly fitted or top-dose-only effect; inactive means no such curve, though single readings can be large or run the other way.
assay: Cell Viability - LYMP2-001 (AID 921); settings: LYMP2-001 lymphoblastoid cell viability; series mostly up to 92.2 µM;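 further: cells exposed to compound for 24 h at 37 °C; nearly all actives have a fitted effect of over 70% in size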
Description: NIH Chemical Genomics Center [NCGC]
NIH Molecular Libraries Screening Centers Network [MLSCN]
National Institutes of Environmental Health Sciences [NIEHS]
National Toxicology Program [NTP]
We have developed a 1536-well cell-based assay for quantitative high throughput screening (qHTS) against a number of cell lines to determine in vitro cytotoxicity of small molecules. This particular assay uses a human lymphoblastoid cell line (LYMP2-001) purchased from Coriell Institute for Medical Research.
NCGC Assay Protocol Summary:
The CellTiter-Glo luminescent cell viability assay (Promega) is a homogeneous method to measure the number of viable cells in culture. The end point readout of this assay is based on quantitation of intracellular ATP, an indicator of metabolic activity, using the luciferase reaction. Luciferase catalyzes the oxidation of beetle Luciferin to oxyluciferin and light in the presence of ATP. The luminescent signal is proportional to amount of ATP present.
Using the CellTiter-Glo luminescent cell viability assay, the amount of cellular ATP was measured in the lymphoblastoid cell line with complete culture medium following compound treatment for 24 hours. The assay was performed in opaque white Kalypsys 1536-well plates. In the screen, tetraoctylammonium bromide was used as positive control. Library compounds were measured for their ability to cause acute toxicity in the cell line, as reflected by a decrease in intracellular ATP levels, in a concentration-dependent manner. […] AC50 values were determined from concentration-response data modeled with the standard Hill equation.
qHTS protocol for CellTiter Glo lymphoblastoid cellular assay
[Step] [Parameter] [Value] [Description]
1. Reagent; 5 uL; 2500 lymphoblastoid cells/well
2. Time; 5 hr; 37 C incubation
4. Controls; 23 nL; Tetraoctylammonium bromide 6.4pM to 92 uM
5. Time; 24 hr; 37 C incubation
6. Reagent; 5 uL; CellTiter Glo reagent
7. Time; 30 min; Room Temperature
8. Detection; Luminescence; Viewlux plate reader
Keywords: cell viability, cytotoxicity, lymphoblastoid cell line, luminescence, NTPHTS, NTPHTS_NCGC, NIEHS, DSSTox, MLSMR, MLSCN, NIH Roadmap, qHTS, NCGC
Potency means the concentration at half of the fitted maximal effect.

SMILES	Potency
O=C(Cl)c1ccccc1F	inactive
Oc1c(Cl)cccc1Cl	inactive
C=CCc1cc(OC)c2c(c1)OCO2	inactive
OCCCCO	inactive
BrCC(Br)C1CCC(Br)C(Br)C1 (stereo not given)	inactive
Nc1cc(Cl)ccc1Cl	inactive
ClCCOCOCCCl	inactive
Nc1ccc(Cl)c(Cl)c1	inactive
O=Cc1ccc(Cl)cc1Cl	inactive
C=CCCl	inactive
O=C(O)c1cc(Cl)ccc1Cl	inactive
ClC(Cl)(Cl)C(Cl)(Cl)Cl	inactive
CC12CC1(C)C(=O)N(c1cc(Cl)cc(Cl)c1)C2=O (stereo not given)	inactive
CCBr	inactive
CCOS(C)(=O)=O	inactive
Clc1ccc(C(Cl)(Cl)Cl)cc1Cl	inactive
c1ccoc1	inactive
O=C(O)CBr	inactive
C=CCBr	inactive
O=C(O)C(Cl)Br (stereo not given)	inactive

SMILES	Potency
C(CCOCC1CO1)COCC1CO1 (stereo not given)	inactive
O=S(=O)(O)F	inactive
O=C(Cc1ccccc1)OCc1ccccc1	inactive
C[N+](=O)[O-]	inactive
CCCCCc1cc(O)cc(O)c1	inactive
ClCc1ccccc1	inactive
CC(Cl)CCl (stereo not given)	inactive
CCCCOCC1CO1 (stereo not given)	inactive
CC(C)[C@]12CC(=O)[C@H](C)[C@H]1C2	inactive
CCC[N+](=O)[O-]	inactive
N#CCBr	inactive
CN(C)c1ccc(N(C)C)cc1	50.1 µM (active)
CC(C)(C)c1ccccc1O	inactive
O=[N+]([O-])c1ccc2c3c(cccc13)CC2	inactive
CC(C)(Cl)[N+](=O)[O-]	inactive
C=CCO	inactive
CC(=O)CCC(C)=O	inactive
Nc1ccc([N+](=O)[O-])cc1N	inactive
Cc1cccc(N)c1C	inactive
ClCC(Br)CBr (stereo not given)	inactive
